DAX1 inh-1 – inhibitors of human orphan nuclear receptor DAX1 (NR0B1). HEK293 Gal4-DAX1 luciferase reporter, luminescence. P51843. inhibition, % at 6.75 µM. 340,000 compounds, 0.99% hits;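 active means inhibition above the mean over all tested compounds plus 3 SD, cut at about 4.2% in these data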;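 further: inhibition shows as a rise in luminescence from relieved DAX1 repression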
Target sequence (P51843 207-470 limits assumed): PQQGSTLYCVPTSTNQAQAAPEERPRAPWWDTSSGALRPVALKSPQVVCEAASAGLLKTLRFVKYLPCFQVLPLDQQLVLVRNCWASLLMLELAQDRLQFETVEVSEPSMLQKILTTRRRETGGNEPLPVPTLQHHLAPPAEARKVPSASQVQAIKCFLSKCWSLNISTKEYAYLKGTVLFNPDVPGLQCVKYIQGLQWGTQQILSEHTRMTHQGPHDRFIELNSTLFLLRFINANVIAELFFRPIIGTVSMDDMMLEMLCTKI
hcDAF12 agonist – activators of H. contortus DAF-12 nuclear receptor. 370,000 compounds, 1.4% hits. activation, % at 6.8 µM. HEK293 hcDAF-12 lit1-tk-luc reporter, luminescence; 0% DMSO, 100% Δ7-dafachronic acid. AID 652067;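 active means activation above the mean of all tested compounds plus 3 SD, cut at about 5.5% in these data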
ssDAF-12 act – activates DAF-12 receptor from parasite S. stercoralis; HEK293 ssDAF-12/GRIP1 lit1-tk-luc reporter, luminescence; % of 3 µM dafachronic acid response; activation, % at 6.8 µM; 370,000 compounds, 1% hits; AID 652126;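 active means activation above the mean over all tested compounds plus 3 SD, cut at about 0.9% in these data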
hgDAF-12 ag – agonists of H. glycines DAF-12 nuclear receptor; HEK293 GAL4-hgDAF12 UAS-luciferase reporter, agonist luminescence; normalized to butyrate control; activation, % at 6.8 µM; 370,000 compounds, 1.8% hits;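 active means activation above a cutoff set at the mean of all screened compounds plus 3 SD, cut at about 10% in these data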
SMARCA2 activ – activators of SMARCA2 function; MG213 cells, MMTV-luciferase reporter, dexamethasone, overnight; activation, % at 9.1 µM; 370,000 compounds, 1% hits; AID 652017; in the data active means activation above about 7.8%
DAX1 inh-2 – blocks DAX1 repression of SF-1 activated StAR promoter; inhibition, % at 6.8 µM; 370,000 compounds, 1.1% hits; AID 652010; HEK293T StAR-luciferase reporter, SF-1/DAX-1 repression relief;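 active means inhibition above the mean over all tested compounds plus 3 SD, cut at about 3.6% in these data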;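 further: higher inhibition means more luminescence from relief of DAX-1 repression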
LXRb hcDAF ctr – LXR-beta agonism as hcDAF-12 counter-screen; shares compounds with hcDAF12 agonist; HEK293 Gal4-LXR tk-luc reporter, luminescence, 24 h; normalized: DMSO 0%, positive control 100%; activation, % at 6.8 µM; 3,400 tested, under 10 active;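 active means mean percent activation of the reporter above a cutoff set as the average over tested compounds plus their standard deviation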
Target sequence (P55055 whole entry, looked up, the tested form may be a part): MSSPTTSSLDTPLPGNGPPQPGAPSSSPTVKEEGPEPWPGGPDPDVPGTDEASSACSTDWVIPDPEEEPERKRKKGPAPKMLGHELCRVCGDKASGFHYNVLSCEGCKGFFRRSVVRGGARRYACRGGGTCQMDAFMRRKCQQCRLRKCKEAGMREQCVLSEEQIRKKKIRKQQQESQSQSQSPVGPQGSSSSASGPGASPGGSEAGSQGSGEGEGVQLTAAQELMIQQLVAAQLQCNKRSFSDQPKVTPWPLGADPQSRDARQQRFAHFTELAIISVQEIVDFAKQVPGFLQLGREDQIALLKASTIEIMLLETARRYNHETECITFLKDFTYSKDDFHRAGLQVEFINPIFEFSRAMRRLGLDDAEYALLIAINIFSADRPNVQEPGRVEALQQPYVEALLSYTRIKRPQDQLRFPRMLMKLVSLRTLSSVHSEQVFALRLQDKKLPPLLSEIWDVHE
hcDAF12 conf – hcDAF-12 agonism, confirmation assay. shares compounds with hcDAF12 agonist. HEK293 hcDAF-12 lit1-tk-luc reporter, luminescence; % of Δ7-dafachronic acid response. activation, % at 6.8 µM. 3,400 compounds, 61% hits;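 active means mean activation across triplicate tests above the threshold derived from the earlier primary screen, cut at about 5.5% in these data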
Numbers stand for hits; ! = not confirmed by another sample. In the library only some 4.8% were active in any assay of this set; here they are far more common.

`CC(=O)c1ccc(NC(=O)c2sc3nc(C)c(C)c(C)c3c2N)cc1` gave DAX1 inh-1 6.7, hcDAF12 agonist 8.2, ssDAF-12 act 1.2, hgDAF-12 ag inactive, SMARCA2 activ inactive, DAX1 inh-2 inactive, LXRb hcDAF ctr inactive and hcDAF12 conf 5.8.
Screening CCc1ccc(C(=O)Cn2ccsc2=N)cc1 returned DAX1 inh-1 inactive, hcDAF12 agonist 19, ssDAF-12 act 2.1, hgDAF-12 ag 20, SMARCA2 activ inactive, DAX1 inh-2 inactive, LXRb hcDAF ctr inactive and hcDAF12 conf 12.
Screening COc1ccc(CC(=O)Oc2ccc(C)cc2Br)cc1OC returned DAX1 inh-1 inactive, hcDAF12 agonist inactive, ssDAF-12 act inactive, hgDAF-12 ag inactive, SMARCA2 activ inactive and DAX1 inh-2 inactive.
`CC(O)c1cc2c(s1)c1cnn(Cc3ccccc3F)c(=O)c1n2C` (stereo not given) gave DAX1 inh-1 inactive.
`N#Cc1ccc(S(=O)(=O)N2CCCCC2c2cc(C(=O)NCc3cccnc3)no2)cc1` (stereo not given) gave hcDAF12 agonist inactive, ssDAF-12 act inactive, hgDAF-12 ag inactive, SMARCA2 activ inactive and DAX1 inh-2 inactive.
Screening CCCC(C)NNC(=O)c1cc2ccccc2[nH]1 (stereo not given) returned DAX1 inh-1 inactive, hcDAF12 agonist inactive, ssDAF-12 act inactive, hgDAF-12 ag inactive, SMARCA2 activ inactive and DAX1 inh-2 inactive.
N#Cc1ccsc1NC(=O)CSc1nnnn1-c1ccc(O)cc1 was read as DAX1 inh-1 inactive, hcDAF12 agonist 7.4, ssDAF-12 act inactive, hgDAF-12 ag inactive, SMARCA2 activ inactive, DAX1 inh-2 inactive, LXRb hcDAF ctr inactive and hcDAF12 conf inactive.
Cc1ccc(C(=O)Nc2cccc(NC(=O)c3cccnc3)c2)cc1 was read as DAX1 inh-1 inactive, hcDAF12 agonist inactive, ssDAF-12 act inactive, hgDAF-12 ag inactive, SMARCA2 activ inactive and DAX1 inh-2 inactive.
`N/C(=N\N=C\c1cccc([N+](=O)[O-])c1)c1nonc1N` gave hcDAF12 agonist inactive, ssDAF-12 act inactive, hgDAF-12 ag inactive, SMARCA2 activ inactive and DAX1 inh-2 inactive.
`O=C(OCC(=O)c1c[nH]c2ccccc12)C1=COCCO1` gave DAX1 inh-1 inactive, hcDAF12 agonist 7.2, ssDAF-12 act 1.0, hgDAF-12 ag inactive, SMARCA2 activ inactive, DAX1 inh-2 inactive, LXRb hcDAF ctr inactive and hcDAF12 conf 9.9.
`Cc1nc(C(F)(F)F)ccc1C(=O)N1CCCC1(C)C(=O)NCC(C)C` (stereo not given) gave hcDAF12 agonist inactive, ssDAF-12 act inactive, hgDAF-12 ag inactive, SMARCA2 activ inactive and DAX1 inh-2 inactive.
`CO[C@H]1O[C@H](CBr)[C@@H](OC(=O)c2ccccc2)[C@H](O)[C@H]1O` gave DAX1 inh-1 inactive, hcDAF12 agonist inactive, ssDAF-12 act inactive, hgDAF-12 ag inactive, SMARCA2 activ inactive and DAX1 inh-2 inactive.
Cc1ccc(C(=O)CNc2cc(C)ccc2C)cc1 was read as DAX1 inh-1 inactive, hcDAF12 agonist inactive, ssDAF-12 act inactive, hgDAF-12 ag inactive, SMARCA2 activ inactive and DAX1 inh-2 inactive.
Screening O=C(COC(=O)COc1ccc(Cl)cc1)NCCNC(=O)COC(=O)COc1ccc(Cl)cc1 returned DAX1 inh-1 inactive, hcDAF12 agonist inactive, ssDAF-12 act inactive, hgDAF-12 ag inactive, SMARCA2 activ inactive and DAX1 inh-2 inactive.
CN1OC[C@@H]2CN(S(=O)(=O)c3cccc(C(F)(F)F)c3)[C@H](c3ccc(N4CCCCC4)cc3)C[C@@H]21 was read as hcDAF12 agonist inactive, ssDAF-12 act inactive, hgDAF-12 ag inactive, SMARCA2 activ inactive and DAX1 inh-2 inactive.
O=C1CC(c2cccs2)Sc2nc3ccccc3n21 (stereo not given) was read as DAX1 inh-1 inactive, hcDAF12 agonist 7.5, ssDAF-12 act 1.6, hgDAF-12 ag inactive, SMARCA2 activ inactive, DAX1 inh-2 inactive, LXRb hcDAF ctr inactive and hcDAF12 conf 7.4.
For COc1ccccc1CNC(=O)C[C@@H]1C[C@H]2c3cc(N(C)C)ccc3O[C@H]2[C@H](CO)O1 the results were DAX1 inh-1 inactive, hcDAF12 agonist inactive, ssDAF-12 act inactive, hgDAF-12 ag inactive, SMARCA2 activ inactive and DAX1 inh-2 inactive.
For Cc1cccc(NC(=O)CN2CCN(C(=O)c3ccc(OCc4cn5ccccc5n4)cc3)CC2)c1C the results were DAX1 inh-1 inactive, hcDAF12 agonist inactive, ssDAF-12 act inactive, hgDAF-12 ag inactive, SMARCA2 activ inactive and DAX1 inh-2 inactive.
COC(=O)c1cc2c(s1)-c1ccccc1OC2 was read as DAX1 inh-1 inactive, hcDAF12 agonist 8.9, ssDAF-12 act inactive, hgDAF-12 ag inactive, SMARCA2 activ inactive, DAX1 inh-2 inactive, LXRb hcDAF ctr inactive and hcDAF12 conf inactive.
`Cc1c(N(C)S(=O)(=O)c2cccc(C(=O)NCc3cccnc3)c2)c(=O)n(-c2ccccc2)n1C` gave DAX1 inh-1 inactive, hcDAF12 agonist inactive, ssDAF-12 act inactive, hgDAF-12 ag inactive, SMARCA2 activ inactive and DAX1 inh-2 inactive.
For CC(=O)C1CCCN(C(=O)c2ccc3oc(CCc4ccccc4)nc3c2)C1 (stereo not given) the results were DAX1 inh-1 inactive, hcDAF12 agonist 7.0, ssDAF-12 act inactive, hgDAF-12 ag inactive, SMARCA2 activ inactive, DAX1 inh-2 3.9, LXRb hcDAF ctr inactive and hcDAF12 conf inactive.
CCOC(=O)N1CCC(n2c(SCC(=O)NCc3ccccc3)nc3ccccc3c2=O)CC1 was read as DAX1 inh-1 inactive, hcDAF12 agonist inactive, ssDAF-12 act inactive, hgDAF-12 ag inactive, SMARCA2 activ inactive and DAX1 inh-2 inactive.
For Oc1ccccc1-c1cc(-c2ccc(F)cc2)n[nH]1 the results were DAX1 inh-1 10.9, hcDAF12 agonist 18.6, ssDAF-12 act 4.3, hgDAF-12 ag 21.8, SMARCA2 activ inactive, DAX1 inh-2 inactive, LXRb hcDAF ctr inactive and hcDAF12 conf 18.9.
`Cc1ccc2c(C)nc(/N=C(\N)NC(=O)N3c4ccccc4Sc4ccccc43)nc2c1` gave DAX1 inh-1 inactive, hcDAF12 agonist 10!, ssDAF-12 act inactive, hgDAF-12 ag inactive, SMARCA2 activ inactive, DAX1 inh-2 inactive, LXRb hcDAF ctr inactive and hcDAF12 conf inactive.
`NC(=O)c1cc(S(=O)(=O)NCCc2ccc(Cl)cc2)cs1` gave DAX1 inh-1 inactive, hcDAF12 agonist inactive, ssDAF-12 act inactive, hgDAF-12 ag inactive, SMARCA2 activ inactive and DAX1 inh-2 inactive.
`Cc1c(NC(=O)c2nn3c(C(F)(F)F)cc(-c4ccccc4)nc3c2Cl)c(=O)n(-c2ccccc2)n1C` gave DAX1 inh-1 inactive, hcDAF12 agonist 6.8, ssDAF-12 act inactive, hgDAF-12 ag inactive, SMARCA2 activ inactive, DAX1 inh-2 inactive, LXRb hcDAF ctr inactive and hcDAF12 conf inactive.

High-throughput results (PubChem)
